Compounds with a hit are over-represented: about 0.82% of the library has one in this group of screens.
Cardiac RTF inh = cardiac RTF calcium desensitization; inhibition, % at 7.15 µM; P19429+P45379; IANBD-labeled cardiac RTF, Ca2+ fluorescence; actives 0.12% (n = 340,000);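 active = inhibition above the mean inhibition of all tested compounds plus 3 SD, cut at about 17% in these data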;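 note: assay run at fixed EC70 calcium of 1.6 mM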
LANA DNA inh = KSHV C-LANA DNA binding inhibition | MBP-C-LANA/FAM-LBS DNA binding, fluorescence polarization | inhibition, % at 9 µM | actives 0.078% (n = 340,000) | AID 504423;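 active = highest replicate inhibition at or above 60% at 9 µM, even if other replicates fall short; inactive = all replicates below 60% inhibition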;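 note: 0% = neutral control wells and 100% = 4 µM acridine orange control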
Keap1 Nrf2 FP = inhibitors of human Keap1-Nrf2 protein-protein interaction; Keap1 Kelch-Nrf2 peptide fluorescence polarization, 1536-well; inhibition, % at 9.4 µM; actives 0.15% (n = 340,000); AID 504523; in the data active = inhibition above about 12%; inconclusive = no clear call, values can overlap the other calls; inactive = below about 7.3%;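 note: human Keap1 Kelch domain with fluorescein labeled Nrf2 9mer peptide probe; 0% = neutral control wells and 100% = peptide positive control; higher means more block of Keap1 binding to Nrf2 peptide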
E coli Lon inh = E. coli protease La inhibition. P0A9M0. inhibition, % at 7.94 µM. actives 0.42% (n = 360,000). purified E. coli Lon protease, fluorescence polarization; in the data active = inhibition above about 13%, passing the limit was not always enough;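 note: 0% = enzyme with probe and DMSO and 100% = no enzyme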
Target sequence (P0A9M0 whole entry, looked up): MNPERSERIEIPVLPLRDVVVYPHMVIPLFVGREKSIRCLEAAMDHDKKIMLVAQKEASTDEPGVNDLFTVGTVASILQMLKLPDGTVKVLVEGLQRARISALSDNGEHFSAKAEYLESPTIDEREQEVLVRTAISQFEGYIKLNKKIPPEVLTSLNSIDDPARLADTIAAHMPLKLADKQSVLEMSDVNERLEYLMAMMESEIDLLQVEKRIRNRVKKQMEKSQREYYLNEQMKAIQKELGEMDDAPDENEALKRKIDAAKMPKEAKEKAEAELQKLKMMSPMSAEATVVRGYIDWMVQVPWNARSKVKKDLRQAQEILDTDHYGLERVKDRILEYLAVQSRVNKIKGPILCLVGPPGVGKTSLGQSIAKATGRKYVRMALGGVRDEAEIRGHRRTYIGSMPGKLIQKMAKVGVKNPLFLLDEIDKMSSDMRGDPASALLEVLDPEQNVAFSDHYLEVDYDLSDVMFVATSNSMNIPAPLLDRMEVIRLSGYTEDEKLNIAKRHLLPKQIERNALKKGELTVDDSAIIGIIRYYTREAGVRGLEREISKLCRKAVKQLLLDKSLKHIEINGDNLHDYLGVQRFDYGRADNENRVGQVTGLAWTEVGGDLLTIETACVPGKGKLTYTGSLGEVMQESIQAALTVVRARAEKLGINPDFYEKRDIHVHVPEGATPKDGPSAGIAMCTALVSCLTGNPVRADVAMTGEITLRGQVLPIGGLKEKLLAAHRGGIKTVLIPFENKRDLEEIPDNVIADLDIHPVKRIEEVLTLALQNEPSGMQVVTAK
RTF Ca sens act = increases calcium sensitivity of human cardiac regulated thin filaments. P19429+P45379. IANBD-labeled TnC RTF fluorescence at EC20 calcium; 0% EC20 calcium, 100% full calcium. AID 493008. actives 0.24% (n = 340,000). activation, % at 7.2 µM;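 active = activation above the mean over all tested compounds plus 3 SD, cut at about 30% in these data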;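 note: rise in fluorescence read as greater calcium sensitivity of cardiac thin filaments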
* marks the source's active call; other numbers are inactive results; i = inactive; ? = inconclusive; / = no result given; + = active, no number.

SMILES | Cardiac RTF inh | LANA DNA inh | Keap1 Nrf2 FP | E coli Lon inh | RTF Ca sens act
COc1ccccc1CNC(=O)C1(C)CCN1C(=O)C1(c2ccccc2)CC1 (stereo unspecified) | / | / | / | 9 | /
Nc1c(C(=O)c2ccccc2)sc2nsc(SCCN3CCCC3)c12 | -29 | -5 | -15 | -140 | 10
Cc1ccccc1-n1c(O)c(/C=C/C=Nc2ccccc2)c(=O)[nH]c1=O | -135 | -56 | -214 | i | 124*
c1ccc(Nc2ccc3c4c(cccc24)CC3)cc1 | -94 | -1 | -2 | -203 | 52*
CCC(=O)N1CCCC(C)(C(=O)NS(=O)(=O)c2ccccc2Cl)C1 (stereo unspecified) | / | / | / | -12 | /
C=C1c2cccc(O)c2C(O)=C2C(=O)[C@]3(O)C(O)=C(C(N)=O)C(=O)[C@@H](N(C)C)[C@@H]3[C@@H](O)[C@H]12 | 14 | 75* | 4 | 10 | 1
CC(=O)Nc1ccc(-c2ccnc3c2CC(C)(C(=O)NCc2ccc(N4CCN(C)CC4)cc2)O3)cc1 (stereo unspecified) | / | / | / | -15 | /
Cc1ccc(C(O)c2ncc(-c3ccc4ccccc4c3)[nH]2)cc1F (stereo unspecified) | / | / | / | 6 | /
O=C(O)c1ccc(CSc2nc3ccccc3c(=O)n2-c2ccccc2)cc1 | -10 | 28 | 30* | -5 | 4
CCCCCCc1cc2cc(-c3nnc(-c4ccccc4O)o3)c(=O)oc2cc1O | -140 | -1 | -1 | i | 58*
CCOC(=O)C1C(C(=O)OCC)C2C(=O)C3C(C(=O)OCC)C(C(=O)OCC)C3C(=O)C12 (stereo unspecified) | / | / | / | 6 | /
N=c1c2ccccc2nc2n1CCCCC2 | / | / | / | 14 | /
O=c1c2ccccc2nc2n1CCC2 | 3 | 2 | 3 | -4 | -1
N#CC(C#N)=C1C=C2C=C(N3CCOCC3)CCC2CC1 (stereo unspecified) | i | -17 | -102 | i | +
C[C@@H](c1ccccc1)N1C[C@H](COCc2ccccc2)Oc2cc(N3CCC[C@@H]3CO)ccc2S1(=O)=O | / | / | / | 3 | /
NC(=S)N=Nc1c(O)cc(O)c2[nH]c(=O)ccc12 | 12 | 24 | 15* | 11 | -1
CO/N=C/C=C1/N(C)c2ccccc2C1(C)C | -3 | -4 | 3 | 0 | 1
CCCN(C)C1CN(Cc2cn(CCCC(=O)OC)nn2)S(=O)(=O)C1 (stereo unspecified) | / | / | / | 0 | /
COC(=O)c1ccccc1COc1cccn2c(N(C)Cc3cccs3)c(C)nc12 | / | / | / | -8 | /
COc1ccc(C(=O)N/N=C/c2sc3ccccc3c2O)cc1 | -26 | -21 | -76 | -392 | 32*
O=C1NC[C@H](CC2CCCCC2)N(CCC23CC4CC(CC(C4)C2)C3)C1=O | / | / | / | -6 | /
O=C1CCC/C(=N/NC(=O)c2sc3ccccc3c2Cl)C1 | -108 | 16 | -16 | -71 | 36*
N#C/C(=C(/O)c1ccc(Br)s1)c1nc2ccccc2[nH]1 | -6 | 1 | 2 | 3 | -7
O=C(NCc1ccc(F)cc1)c1cccc2c1C(=O)c1ccc(N3CCC(Cc4ccccc4)CC3)cc1S2(=O)=O | -441 | 28 | 0 | -25 | 232*
Cc1nnc(N2C(=O)C(O)=C(C(=O)c3ccco3)C2c2ccc(F)cc2)s1 (stereo unspecified) | -9 | 6 | -4 | 9 | 10
SMILES | Cardiac RTF inh | LANA DNA inh | Keap1 Nrf2 FP | E coli Lon inh | RTF Ca sens act
CCOc1ccc(S(=O)(=O)Nc2cc(NS(=O)(=O)c3ccc(OCC)cc3)cc(C(=O)O)c2)cc1 | -1 | 4 | 22* | -16 | -3
Cc1ccc(S(=O)(=O)/N=C2/NC(=O)/C(=C\c3cc(Br)cc(Br)c3O)S2)cc1 | -92 | -16 | -74 | -88 | 63*
COc1ccccc1Nc1nc(N)nc(CN2CCN(Cc3ccc4c(c3)OCO4)CC2)n1 | 11 | -1 | 3 | 2 | -5
O/C=c1\ccc2cccc3nc(C(F)(F)F)nc1c23 | -81 | 16 | -10 | -88 | 124*
CC1=[N+](C)N(c2ccccc2)C(=O)C1N=C/C=C/c1ccccc1 (stereo unspecified) | -1 | 71* | -5 | 0 | -6
OCC[n+]1ccc(/C=C/c2c[nH]c3ccccc23)cc1 | -275 | -19 | -163 | -255 | 189*
CCOC(=O)C1=C(O)/C(=C/c2cn(CC(=O)NCC3CCCO3)c3ccccc23)SC1=Nc1ccc(C)cc1 (stereo unspecified) | -20 | 21 | -7 | -6 | 135*
CCOC(=O)Cc1c(-c2cccc(Br)c2)nc2c3ccccc3ccn12 | / | / | / | -6 | /
COc1ccccc1C/C(N)=N/OC(=O)COc1cccc(C)c1C | 19* | -2 | -2 | 5 | -3
COc1ccccc1/C=C/C=C1\Oc2c(ccc(O)c2CN(C)C)C1=O | -147 | 11 | -41 | -76 | 107*
C=CCN1C=CC(=C/C=C(/C#N)C(=O)OCC)C=C1 | -130 | -58 | -213 | i | 123*
O=C(CN1C(=O)c2ccccc2C1=O)C(O)CN1C(=O)c2ccccc2C1=O (stereo unspecified) | / | / | / | 3 | /
CC(NC(=O)CN1CCC(C(N)=O)CC1)c1ccccc1 (stereo unspecified) | -3 | 1 | -8 | -7 | 48*
O=C(NNC(=O)c1n[nH]c(=O)c2ccccc12)c1ccc(Br)cc1 | 5 | 0 | -4 | -2 | -1
CC(C)(C)OC(=O)C[C@H]1C/C=C\C[C@@H](CC(=O)NCCO)C(=O)N2CCC[C@H]2COC1=O | 0 | 2 | 1 | -6 | -2
C=CCn1cccc(C(=O)Nc2ccc(OC)c(OC)c2)c1=O | / | 0 | 3 | -5 | /
OCCNc1c2ccccc2nc2c(F)c(F)c(F)c(F)c12 | -29 | 2 | -8 | 1 | 6
CCOC(=O)C1CCN(C(=O)C2CCN(c3nn4c(=O)cc(C)nc4s3)CC2)CC1 | 6 | 1 | -2 | -12 | -1
Fc1cccc(Cc2c(C3CCCCC3)nc3c4ccccc4ccn23)c1 | / | / | / | -2 | /
Cc1ccc(/C=C2\Oc3c(ccc(O)c3CN3CCN(CCO)CC3)C2=O)cc1 | -38 | 17 | -13 | -50 | 32*
CCN(CC)c1ccc(/C=C/c2cccc[n+]2C)c(OC)c1 | -96 | -47 | -135 | -267 | 75*
CCOc1ccc(/C=C2\CCCc3c2nc2ccccc2c3C(=O)O)cc1OC | i | 148* | 114* | 178* | 767*
CCN(CC)c1ccc(/C=C(\C#N)C(=O)NCc2ccccc2)cc1 | -14 | -1 | -1 | -178 | 36*

From PubChem BioAssay
